Experimental data as given in PubChem BioAssay (NCI).
This is part of a sample that, as a whole, favours compounds with a hit. Of some 83,000 tested, about 20% had one in any assay.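 Treatment: one concentration, 48 hours, 96-well format. Scoring: percent growth, with anything below 10 considered active.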 Unmarked numbers belong to inactive results. Calls of active or inactive are those of the source.

What was measured:
Assay in all cases: NCI-60 one-dose screen, 48 h (100 = growth as untreated, 0 = no growth, -100 = all killed)
Conditions in all cases: 10 µM unless noted
NCI-H23 lung = system: NCI-H23 lung
NCI-H226 lung = system: NCI-H226 lung
NCI-H322M lung = system: NCI-H322M lung
HOP-62 NSCLC = system: HOP-62 NSCLC
NCI-H460 lung = system: NCI-H460 lung
HOP-92 NSCLC = system: HOP-92 NSCLC
NCI-H522 lung = system: NCI-H522 lung
A549/ATCC NSCLC = system: A549/ATCC NSCLC
786-0 renal = system: 786-0 renal
COLO 205 colon = system: COLO 205 colon

| SMILES | growth (NCI-H23 lung) | growth (NCI-H226 lung) | growth (NCI-H322M lung) | growth (HOP-62 NSCLC) | growth (NCI-H460 lung) | growth (HOP-92 NSCLC) | growth (NCI-H522 lung) | growth (A549/ATCC NSCLC) | growth (786-0 renal) | growth (COLO 205 colon) |
| --- | --- | --- | --- | --- | --- | --- | --- | --- | --- | --- |
| CCOC(=O)Nc1cccc(-n2cnc3cc(-c4ccc(O)cc4)ccc32)c1 | 32.3% | 33.3% | 47.3% | 46.7% | 4.77% (active) | 116% | -12.7% (active) | 28.3% | 31.6% | -4.06% (active) |
| CC(C)C(=O)Nc1ccc(-c2nc(-c3cccc(O)c3)c(-c3ccnc(Br)c3)[nH]2)cc1 | 63.4% | 65.4% | 65.8% | 42.6% | 46.5% | 39.5% | 48.4% | 69.8% | 12.9% | 59.3% |
| CCCCCCNC(=O)Oc1ccc(/C(=C(/C)c2ccccc2)c2ccc(OCCN(C)C)cc2)cc1 | 65.3% | 89.6% | 77.1% | 86.1% | 18.3% | 44.5% | 68.8% | 73.4% | 57.4% | 6.56% (active) |
| CC1(C)CC[C@]2(C(=O)N3CCCN(CC#N)CC3)CC[C@]3(C)C(=CC[C@@H]4[C@@]5(C)CC[C@H](O)C(C)(C)[C@@H]5CC[C@]43C)[C@H]2C1 | 55.6% | 71.1% | 94.9% | 70.8% | 16.8% | 19.3% | 67.5% | 39.1% | 68.6% | -15.5% (active) |
| COc1ccc(CCN2C(=O)CSC2=S)cc1OC | 98.9% | 100% | 101% | 105% | 102% | 68.7% | 55.1% | 97.2% | 94.9% | 117% |
| CN1CCN(c2nc(-c3csc(-c4ccncc4)n3)cc3ccccc23)CC1 | 71.8% | 98.1% | 82.1% | 85% | 78.2% | 15.3% | 55.7% | 71.1% | 65.7% | 39.6% |
| COC(=O)c1nc(-c2ccc(C)cc2)oc1S(=O)(=O)N1CCN(c2oc(-c3ccccc3)nc2C#N)CC1 | 102% | 101% | 103% | 112% | 103% | 106% | 92.2% | 102% | 102% | 107% |
| COc1ccc(-c2nc(SCC(C)C)nc(N/N=C\c3cccc([N+](=O)[O-])c3)c2C#N)cc1 | 46.4% | 38% | 38.3% | 31.3% | 14.1% | 16.2% | 59.4% | 24.8% | 4.44% (active) | 85.8% |
| CS(=O)c1nccc(-c2c(-c3ccc(F)c(OCCc4ccccc4)c3)nc3sccn23)n1 (stereo not given) | 86.1% | 102% | 76.7% | 98.2% | 57.3% | 77% | -79.1% (active) | 109% | 104% | 80.7% |
| COc1ccc(/C=C/C(=O)c2nnn(-c3ccc(C(=O)O)cc3)c2C)cc1OC | 105% | 100% | 91.3% | 107% | 107% | 102% | 88.4% | 97.5% | 98.4% | 109% |
| COc1cc(/C=N/Nc2ccnc3cc(Cl)ccc23)cc(OC)c1O | -42% (active) | 96.2% | -45.1% (active) | -78% (active) | -63.9% (active) | -74% (active) | -73.8% (active) | -82.2% (active) | -87.5% (active) | 72% |
| CCN1C/C(=N\S(=O)(=O)c2ccccc2)N(CC)C1=S | 94.1% | 101% | 101% | 105% | 108% | 139% | 94.3% | 98.5% | 96.6% | 107% |
| CCN1CCN(c2cc(C(=O)Nc3nc4ccc(Oc5ccnc(C(=O)NC)c5)cc4s3)cc(C(F)(F)F)c2)CC1 | 89.6% | 90.8% | 95% | 104% | 46.4% | 91.1% | 78.7% | 86.5% | 70% | 59.9% |
| N/C(=N\c1nc2c(Cl)cccc2s1)C(Cl)(Cl)Cl | 93.2% | 107% | 0.236% (active) | 40.8% | 24.2% | 64.3% | 89.1% | 30% | 90.9% | 51.9% |
| CC[C@@](C)(NC(=O)C(C)(C)NC(=O)[C@@H](NC(=O)[C@@H]1CCCN1C(=O)C(C)(C)NC(=O)[C@H](CC(C)C)NC(=O)CNC(=O)C(C)(C)NC(=O)[C@@H](NC(=O)C(C)(C)NC(=O)[C@H](CCC(N)=O)NC(=O)[C@H](C)NC(=O)C(C)(C)NC(=O)[C@H](C)NC(=O)C(C)(C)NC(=O)[C@H](C)NC(=O)C(C)(C)NC(C)=O)C(C)C)C(C)C)C(=O)N[C@@H](CCC(N)=O)C(=O)N[C@@H](CCC(N)=O)C(=O)N[C@H](CO)CC1CCCCC1 | 16.2% [5 µM] | 47.8% [5 µM] | 48.8% [5 µM] | 47.2% [5 µM] | 35.1% [5 µM] | -17.2% [5 µM] (active) | 1.56% [5 µM] (active) | 47.8% [5 µM] | -14.2% [5 µM] (active) | -7.42% [5 µM] (active) |
| CC(=O)Nc1ccc(NC(=O)Nc2cccc(-c3nc(-c4ccc(NC(=O)c5cccs5)cc4Cl)no3)c2)cc1C(F)(F)F | -60.2% (active) | -41.2% (active) | -8.96% (active) | -74.8% (active) | -59.4% (active) | -46.8% (active) | -39.6% (active) | -27.1% (active) | -43.4% (active) | -64.4% (active) |
